Screening results from PubChem.
GPR151 ag: human GPR151 activation; Q8TDV0; PathHunter beta-arrestin GPR151 cells, luminescence; activation, % at 11.2 µM; hit rate 1% among 650,000; AID 1508602; in the data active means activation above about 4.9%;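 further: 0% = median of compound wells and 100% = cells with positive control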
TEAD-YAP block: TEAD-YAP interaction inhibition; hit rate 1.4% among 640,000; HEK-TIYL cells, TEAD-Gal4/YAP UAS-luciferase luminescence; inhibition, % at 9.12 µM; AID 1259422; in the data active means inhibition above about 32%;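 further: 0% = median of test compound wells and 100% = reference inhibitor wells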
FBW7 act: activators of human E3 ligase FBW7; hit rate 0.13% among 650,000; normalized activity (activation), % at 26.1 µM; AlphaScreen FBW7–phospho-cyclin E peptide binding, activator screen; AID 1259310; in the data active means normalized activity above about 1.9%;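 further: purified mutant Fbw7 with reduced substrate affinity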
MITF primary: blocks human microphthalmia-associated transcription factor | AID 1259374 | inhibition, % at 2.6 µM | O75030 | hit rate 0.91% among 650,000 | AlphaScreen MITF homodimerization, bead proximity signal; in the data active means inhibition above about 50%;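 further: 0% = vehicle wells with protein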
Target sequence (O75030 whole entry, looked up): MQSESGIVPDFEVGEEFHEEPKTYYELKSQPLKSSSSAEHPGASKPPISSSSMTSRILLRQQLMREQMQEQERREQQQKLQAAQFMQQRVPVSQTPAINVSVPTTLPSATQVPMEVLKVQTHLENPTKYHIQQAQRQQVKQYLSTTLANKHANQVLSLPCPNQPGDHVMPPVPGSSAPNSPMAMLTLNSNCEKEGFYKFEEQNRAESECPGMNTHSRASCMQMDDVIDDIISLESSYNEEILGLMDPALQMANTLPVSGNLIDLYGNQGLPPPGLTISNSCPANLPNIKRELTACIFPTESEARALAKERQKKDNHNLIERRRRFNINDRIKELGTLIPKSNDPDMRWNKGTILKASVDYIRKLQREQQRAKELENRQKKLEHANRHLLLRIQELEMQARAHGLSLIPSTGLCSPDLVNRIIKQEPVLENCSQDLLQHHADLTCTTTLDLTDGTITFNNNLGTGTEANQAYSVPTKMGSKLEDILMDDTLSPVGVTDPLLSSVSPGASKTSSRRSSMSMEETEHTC
An asterisk follows results filed as active. This is a sample that favours compounds with a hit; in the whole collection about 3.5% have one here.

SMILES	GPR151 ag	TEAD-YAP block	FBW7 act	MITF primary
c1ccc(Cn2nnnc2-c2ccc(Nc3nccc(-c4cccc(N5CCOCC5)c4)n3)cc2)cc1	-0.7	-0.1	2.0*	18.9
O=C(Nc1ccc2oc(-c3ccc4ccccc4c3)nc2c1)c1cccc2c(Br)cccc12	-0.2	-18.0	-0.1	-11.1
NC(=O)/C(=C/c1ccc2c(c1)OCO2)NC(=O)c1ccccc1Br	0.3	-7.8	0.0	13.6
CC(C)CCN1CCC2(CC1)CC2C(=O)N1C[C@@H](C)O[C@@H](C)C1 (some centres not stated)	0.2	8.1	0.2	-0.7
OCc1cccc(-c2cnn3c(NCCc4cccnc4)ccnc23)c1	-1.2	89.5*	0.7	1.3
Cc1ccccc1-c1nc2cc(NC(=O)c3cc([N+](=O)[O-])ccc3Cl)ccc2o1	0.3	33.3*	-0.1	-10.2
Cc1cc(NC(=O)c2ccccc2F)ncc1NC(=O)C(C)(C)C	-2.4	13.9	0.0	-1.5
Cc1ccc([N+](=O)[O-])cc1S(=O)(=O)Nc1ccc(N)cc1	-1.5	-1.1	-0.1	9.3
CS(=O)(=O)N(CC(=O)NCCC1=CCCCC1)c1ccc(F)c(Cl)c1	-2.0	0.8	-0.1	-19.4
C(=N\Nc1ccc2ccccc2n1)/c1ccc2c(c1)OCCO2	-1.5	79.9*	-0.1	2.7
CNC(=O)c1ccccc1Nc1cc(NC(=O)Cc2cccc(OC)c2)ncc1C(F)(F)F	1.4	63.6*	-0.2	-9.5
N#Cc1cc2cc3c(cc2nc1SCC(=O)Nc1ccccc1F)OCCO3	0.8	53.5*	-0.2	2.1
Cc1cccnc1NC(=O)C1CCN(S(=O)(=O)c2ccc3c(c2)OCC(=O)N3)CC1	0.1	-2.0	-0.1	4.4
C/C(=C\c1ccccc1)c1nc2c(=O)n(C)c(=O)nc-2n(C)n1	-4.3	34.4*	-0.2	-7.5
Cc1ccc2[nH]c3nc4ccccc4nc3c2c1	-5.2	-12.8	0.0	-12.1
COc1ccc(C2=CC(c3cc(OC)c(OC)c(OC)c3)n3ncnc3N2)cc1 (configuration not stated)	-0.1	63.2*	0.1	1.6
COC(=O)c1nc2n(n1)C(c1cc(OC)c(OC)c(OC)c1)C=C(c1cccs1)N2 (configuration not stated)	-0.3	51.7*	-0.1	-1.0
Cn1c(=O)c2c(nc(Cl)n2Cc2ccc([N+](=O)[O-])cc2)n(C)c1=O	0.3	5.3	0.0	4.8
COc1ccc(Br)cc1/C=C/C(=O)c1ccco1	-0.3	60.7*	-0.2	-4.4
COc1ccc(CCNc2nc3c(c(=O)n(C)c(=O)n3C)n2Cc2cccc(Br)c2)cc1OC	0.2	-13.5	-0.4	-1.1
COc1cccc(CNc2ncc(-c3cccc(OC)c3)n2C)c1	3.0	54.1*	-0.4	36.3
COc1ccc(Nc2nnc(SCC(=O)Nc3sccc3C(N)=O)s2)cc1	1.3	-7.4	0.1	0.1
c1ccc(CNc2nc(Nc3cnccn3)nc3c2ncn3-c2ccsc2)cc1	-0.8	13.6	0.0	-4.2
CC(=Nc1ccccc1)c1c(O)n(Cc2ccccc2)c(=O)[nH]c1=O	0.2	-5.4	0.1	0.1
CCOc1ccc(N(CCC#N)S(=O)(=O)c2ccc(Cl)cc2)cc1	0.3	2.0	0.2	11.5
SMILES	GPR151 ag	TEAD-YAP block	FBW7 act	MITF primary
CC(=O)Nc1ccc(NC(=O)C(C)Oc2cccc(C)c2)cc1 (configuration not stated)	0.4	0.8	-0.1	11.7
O=C(/C=C/c1ccc(Br)cc1)Nc1ccccn1	-7.1	34.7*	-0.1	10.9
COc1cccc2sc(N3CCN(c4nc5ccccc5s4)CC3)nc12	1.6	-3.5	0.0	6.2
CNS(=O)(=O)c1ccccc1Nc1cc(Nc2ccc3c(c2)CCC(=O)N3)ncc1C(F)(F)F	-0.4	92.5*	-0.1	-4.7
CNC(=O)c1ccccc1Nc1cc(Nc2ccc(N3CCOCC3)cc2F)ncc1C(F)(F)F	-2.7	67.1*	-0.1	3.8
O=C1CC(c2ccccc2)CC(O)=C1C=NCc1ccccc1Cl (configuration not stated)	2.1	51.0*	0.1	6.7
COc1ccc(C(=O)Nc2nc3ccccc3n2C)cc1	-4.7	6.0	-0.3	0.2
COC(=O)C(NC(=O)c1ccc(F)cc1)C12CC3CC(CC(C3)C1)C2 (configuration not stated)	1.2	5.8	0.2	18.1
CCc1nnc(NS(=O)(=O)c2ccc(NC(=O)c3ccc(-c4ccccc4)cc3)cc2)s1	-0.3	-0.3	0.2	13.8
CC(=O)Nc1cccc(Oc2nnc(-c3ccc(C)cc3)c3ccccc23)c1	-0.2	2.1	0.0	-7.7
CCOC(=O)C1=CN(C(C)C)C=C(C(=O)OCC)C1c1cccc(OC)c1	0.5	-2.0	8.5*	-41.7
Cc1nc(C)n(-c2ccc(Nc3nc(-c4cnn(C)c4)cc(N(C)C)n3)cc2)n1	-2.5	33.0*	-0.2	14.9
O=C(CSc1ccccc1)N1CCOc2ccc(-c3ccncc3)cc21	-1.1	33.6*	0.0	10.6
c1ccc2c(c1)n(CCN1CCCCC1)c1ncnn21	-0.4	-5.2	0.1	11.8
COc1ccc(N=C2NC(=O)/C(=C/c3c(OC)ccc4ccccc34)S2)cc1	-0.8	36.2*	0.0	-2.4
